# Assay outcomes (PubChem BioAssay)
# LmPK inh = LmPK (Leishmania mexicana) enzyme inhibition | Q27686 | AID 1721 | Potency, µM (series often up to 57.5 µM), for the others: top-dose activity change, negative = inhibition, usual class: inhibitors | purified LmPK, Kinase-Glo ATP luminescence, 1 h | 0.37% of 290,000 active; also: potency is read from the fitted curve at half-maximal effect; % is scaled to controls: 0 for no effect and ±100 for the full control effect
# Target sequence (Q27686 whole entry, looked up): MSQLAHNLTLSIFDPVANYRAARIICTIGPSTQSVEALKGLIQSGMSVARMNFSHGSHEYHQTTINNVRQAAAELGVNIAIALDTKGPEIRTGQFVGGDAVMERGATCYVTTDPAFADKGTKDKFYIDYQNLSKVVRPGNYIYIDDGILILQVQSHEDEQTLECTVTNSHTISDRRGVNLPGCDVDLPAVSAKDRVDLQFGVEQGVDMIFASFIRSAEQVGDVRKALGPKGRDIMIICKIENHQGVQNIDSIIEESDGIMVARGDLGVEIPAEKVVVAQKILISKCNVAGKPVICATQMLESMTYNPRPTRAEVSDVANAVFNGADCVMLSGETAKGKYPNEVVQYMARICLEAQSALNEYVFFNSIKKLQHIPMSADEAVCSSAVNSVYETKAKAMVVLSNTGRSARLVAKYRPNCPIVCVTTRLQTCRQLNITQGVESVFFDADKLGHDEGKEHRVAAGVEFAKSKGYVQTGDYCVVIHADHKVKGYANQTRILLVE
#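 Screened at intermediate enzyme activity to detect both inhibitors and activators: LmPK at 0.1 nM, with a 0.5 nM enzyme column as activation reference. PEP 0.5 mM, ADP 0.1 mM; ATP detected by luminescence after 1 h.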
# Tb PYK inh = inhibitors of Trypanosoma brucei pyruvate kinase; TbPYK enzyme, Kinase-Glo Plus ATP luminescence, 45 min; AID 624173; Q57TT1; 0.12% of 410,000 active; Potency, µM (titrated, usually from 76.8 µM), inactives show top-dose activity, negative = inhibition, actives largely listed as inhibitors; also: potency is read from the fitted curve at half-maximal effect; % is scaled to controls: 0 for no effect and ±100 for the full control effect; nearly all actives have a fitted effect of over 50% in size
#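 Assay buffer: 50 mM TEA pH 7.2, 100 mM KCl, 10 mM MgCl2, 0.05% BSA, 0.01% Tween-20. Pyruvate kinase from T. brucei plus substrate met compound, then ADP (130 uM final). Luminescence was read post 45 min RT.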
# Shiga inhibitor = inhibitors of Shiga toxin in Vero cells; 9.2% of 290,000 active; inhibition, % at 38.7 µM; Vero cells, Shiga toxin protein synthesis inhibition reporter; AID 2315; in the data active = inhibition mostly above about 28%, no sharp cut-off; inactive = mostly below about 43%; also: 0% is about no effect
# FBPA Giardia inh = blocks Giardia fructose-bisphosphate aldolase activity; A8B2U2; purified Giardia FBPA; Potency, µM (top dose mostly 59.6 µM), for inactives: at the top dose activity, negative = inhibition, hits mostly inhibitors; 0.71% of 290,000 active; AID 2451; also: potency is read from the fitted curve at half-maximal effect; % is scaled to controls: 0 for no effect and ±100 for the full control effect; nearly all actives have a fitted effect of over 55% in size
#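 Giardia FBPA (40 nM reagent) was preincubated 10 min at RT with compound (up to 57.5 uM final), then substrate plus GAPDH/TPI/NAD/arsenate coupling system with diaphorase/resazurin was added; resorufin fluorescence (525/598 nm) was read after 20 min.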
# RE007 growth inh = less growth of the S. pombe RE007 Vpr strain | 0.21% of 360,000 active | S. pombe RE007 Vpr strain, BacTiter-Glo ATP luminescence, 24 h | AID 651644 | Potency, µM (doses to about 92.2 µM), inactives show top-dose activity change, negative = less growth, hits mostly inhibitors; active = well fitted falling curve with a large enough effect; inconclusive = small, poorly fitted or top-dose-only effect; inactive = no such curve, though single readings can be large or run the other way; also: potency is read from the fitted curve at half-maximal effect; % is scaled to controls: 0 for no effect and ±100 for the full control effect; nearly all actives have a fitted effect of over 50% in size
#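 Fission yeast RE007 carrying one integrated HIV-1 vpr copy, seeded at OD 0.01 in PMG+AL medium with 23 nL pinned compound. Grown 24 h at 30 degrees; viability read by BacTiter-Glo luminescence after 5 min.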
# Cycloheximide cs = affects cycloheximide protein synthesis inhibition readout, counter-screen | cell reporter, cycloheximide protein synthesis inhibition counterscreen | max response, % | 12% of 300,000 active | AID 2314; in the data active = max response mostly above about 13%, no sharp cut-off; inactive = mostly below about 14%; also: read at 38.3 µM for the half of the compounds with a filed dose; 0% is about no effect
# Starred values were filed as active, the others as inactive; i = inactive; u = inconclusive; x = no result shown; [ ] = another dose, or the depositor's remark. Only a selection was taken, and hits are over-represented in it overall. Unless noted, calls follow the shape of the dose curve; as a rule, active = well fitted curve in the direction sought with a large enough effect; inconclusive = small, poorly fitted or top-dose-only effect, or another doubt; inactive = no such curve, though single readings can be large; an effect the other way counts as inactive or inconclusive.
SMILES,LmPK inh,Tb PYK inh,Shiga inhibitor,FBPA Giardia inh,RE007 growth inh,Cycloheximide cs
O=[N+]([O-])c1ccc(/C=N/n2cnc3ccccc32)s1,0%,-6%,59,1%,10µM*,21
O=C(Nc1ccc2c(c1)OCO2)c1ccc(NC2CC2)c([N+](=O)[O-])c1,6%,-3%,102*,-5%,-22%,26*
CC1CC=CC2C1C(=O)N(Cc1ccccc1)C2c1ccoc1 (centres undefined),x,x,-1,4%,x,13
CCc1ccc(Nc2cc(C)nc3nc(Cc4ccc(Cl)cc4)nn23)cc1,x,-5%,x,x,x,x
COc1ccc2oc(C(=O)OCC(=O)N3C(C)CCCC3C)c(C)c2c1 (centres undefined),-1%,0%,63*,-4%,-6%,37*
CSc1ccccc1OCc1cc(C(=O)NCCn2nc(C)cc2C)no1,6%,3%,6,4%,-5%,11*
CCOC(=O)c1c(NC(=O)c2cc3ccccc3c(=O)o2)sc2c1CCC(C(C)(C)C)C2 (centres undefined),x,-6%,x,x,x,x
Cc1ccc(-c2nc3scc(CCNS(=O)(=O)c4c(C)noc4C)n3n2)cc1,x,2%,x,x,x,x
COC(=O)C(C)n1cnc2c(nnn2-c2cccc(OC)c2)c1=O (centres undefined),2%,-13%,41*,14%,8%,20*
O=C(c1ccco1)N1CCN(Cc2csc(-c3ccccc3Cl)n2)CC1,-3%,-2%,83*,x,u,50*
Nc1ccc(-c2cnc3ccccc3n2)cc1,x,0%,x,x,-5%,x
C/C(=N\Nc1nc2ccc(Cl)cc2o1)c1ccccc1,4%,1%,74*,u,-6%,27*
CC(=O)N1CCC2(CC1)CCN(c1ccc(-c3ccccc3)cc1)CC2,x,3%,x,-16%,x,x
CC(C)CSc1nsc(N)n1,-4%,-2%,50,6%,3%,31
CCOc1ccc(NS(=O)(=O)c2ccc3[nH]cc(C(=O)N(C)C4CCCCC4)c(=O)c3c2)cc1,x,3%,x,x,x,x
O=C(CCSc1ccc(Cl)cc1)c1cccs1,0%,1%,24,-3%,u,12*
Nc1ccc2nc(-c3ccc(-c4nc5ccc(N)cc5[nH]4)cc3)[nH]c2c1,-5%,4%,33,-11%,-1%,-3
